Records with an inconclusive call do not appear. The source holds several records for some structures; these can differ, active in one and inactive in another. Calls of active or inactive are those of the source. Unless noted, calls follow the shape of the dose curve; as a rule, active = well fitted curve in the direction sought with a large enough effect; inconclusive = small, poorly fitted or top-dose-only effect, or another doubt; inactive = no such curve, though single readings can be large; an effect the other way counts as inactive or inconclusive.

We go through nine compounds from PubChem BioAssay (NCATS).

Assay [1] has as its target Ferritin light chain (Equus caballus) (UniProt P02791). As to the kind of experiment: qHTS Validation Assay for Identification of Novel General Anesthetics (AID 2323). Also: series mostly up to about 77 µM. The method in brief:
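Normalized fluorescence response, scaled between free 1-AMA and 1-AMA/apoferritin complex, fitted to a four-parameter Hill equation for concentration-effect values. Binding mix: 10 uM horse-spleen apoferritin, 50% saturated 1-AMA in PBS; read 380/535 nm after 10 min.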

Assay [2] addresses ATP-dependent DNA helicase Q1 (Homo sapiens) (UniProt P46063). As to the kind of experiment: qHTS Validation Assay for Inhibitors of RecQ-Like Dna Helicase 1 (RECQ1) (AID 2353). The method in brief: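 50 nM RECQ1T1 preincubated 15 min with compound in Tris pH 8.0 buffer with MgCl2, DTT, Tween-20 and 2.5 ug/ml poly(dI-dC); started with 200 nM TAMRA/BHQ-2 forked duplex and 2 mM ATP. Unwinding read as fluorescence (525/598 nm), two reads 2 h apart.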
(In qHTS, concentration-response curves come from the screen itself.)

Assay [3] deals with RecQ-like DNA helicase BLM (Homo sapiens) (UniProt P54132). As to the kind of experiment: qHTS Validation Assay for Inhibitors of Bloom's syndrome helicase (BLM) (AID 2364). Also: potency is read from the fitted curve at half-maximal effect. In a few lines:
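Forked 20-bp duplex substrate (200 nM, TAMRA/BHQ-2) plus 2 mM ATP added after 15 min compound preincubation with 50 nM enzyme, pH 8.0, poly(dI-dC) 2.5 ug/ml. Strand separation followed by fluorescence (525/598 nm) over 2 h, normalized to enzyme-free and DMSO controls.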

A short description of assay [4]: Cytometric Cell-Based qHTS for Inhibitors of the mTORC1 Signaling Pathway in MEF (Tsc2-/-, p53-/-) Cells (AID 2660).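 Also: percent of cells above a phospho-rpS6 to PI ratio cutoff in each well; series mostly up to about 38 µM.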 The method in brief: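 Tsc2-/-, p53-/- MEFs (empty vector) exposed to compound 24 h at 37 C, fixed, stained with Alexa-488 anti-phospho-rpS6 Ser235/236 and propidium iodide. Acumen laser scanning; phospho-S6/PI ratio thresholded against 7.5 nM rapamycin, reported as % positive cells.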

Assay [5] is described as follows: High Content Imaging Cell-Based qHTS for Inhibitors of the mTORC1 Signaling Pathway in MEF (Tsc2-/-, p53-/-) Cells (AID 2666).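 Also: percent of cells scored positive for phospho-rpS6 Ser235/236 immunostaining by imaging.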 The method in brief: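 Cells were plated, dosed with compound after 24 hrs, and incubated another 24 hrs at 37 degree Celsius. Fixed cells were immunostained for phospho-rpS6 Ser235/236 and counterstained, and the normalized signal was scored as % active cells against rapamycin and DMSO controls.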

Assay [6] is described as follows: High Content Imaging Cell-Based qHTS for Inhibitors of the mTORC1 Signaling Pathway in MEF Cells (AID 2667). Also: potency is read from the fitted curve at half-maximal effect. The method in brief:
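Immunofluorescence for rpS6 phosphorylation in MEFs of Tsc2-/-, p53-/- background rescued with WT Tsc2. Compound exposure lasted 24 hrs. Inhibition was scored against rapamycin-treated control wells.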

A short description of assay [7]: Validation screen for small molecules that induce DNA re-replication in MCF 10A normal breast cells (AID 463097). Also: nearly all actives have a fitted effect of over 60% in size. In a few lines: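 Following 48 hr compound incubation (37 C, 5% CO2), MCF 10A cells receive Hoechst for 40 min at 37 C. Nuclei are then scanned (excitation 405 nm, emission 500-530 nm) for total fluorescence intensity.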
The target of assay [8] is Ubiquitin carboxyl-terminal hydrolase 2 (Homo sapiens) (UniProt O75604). As to the kind of experiment: qHTS Validation Assay for Inhibitors of Ubiquitin-specific Protease USP2a Using CHOP2 as the Reporter (AID 463106). The method in brief: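 10nM USP2 core + cpd, 30min RT; add 25nM Ub-CHOP2/25nM substrate; 60min RT; FI 485/531nm. Buffer Tris pH 8.0, CaCl2, BME, CHAPS. Norm. to NEM = 100% inhibition; time-zero read flags fluorescent artifacts.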

Assay [9] concerns the target DNA polymerase III PolC-type (Bacillus subtilis (strain 168)) (UniProt P13267). As to the kind of experiment: qHTS Validation Assay for the Inhibitors of DNA Replication in Gram-Positive Bacteria (AID 485295).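 Also: reconstituted holoenzyme with PolC plus beta clamp SSB and primase; PicoGreen fluorescence of double-stranded DNA made on primed circular M13 template; series mostly up to about 57 µM.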 The method in brief: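 Inhibition of DNA synthesis by the reconstituted PolC holoenzyme, monitored through PicoGreen staining of dsDNA formed from ssM13Gori, dNTPs and NTPs, with compound preincubation and room-temperature reaction.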

Assay [10] addresses Tumor susceptibility gene 101 protein (Homo sapiens) (UniProt Q99816). As to the kind of experiment: qHTS Validation Assay for Iinhibitors of HIV-1 Budding by Blocking the Interaction of PTAP/TSG101 (AID 485342; calls by dose curve). The method in brief:
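Compound wells held the Tsg101 binding domain (10 uM) and a FITC-conjugated PTAP peptide (50 nM) in buffer at pH 7.5 containing 0.15 M NaCl and 0.01% Tween 20; polarization was recorded after 20 min, r.t.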

The target in assay [11] is Beta-2 adrenergic receptor (Homo sapiens) (UniProt P07550). As to the kind of experiment: qHTS validation assay of beta-arrestin-biased ligands of beta2-adrenergic receptor (AID 485366). The method in brief:
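Tango cells expressing recombinant beta2-AR and beta-arrestin with tTA-driven luciferase, in DMEM with 1% FBS. Compounds were titrated up to 46 microM for 18 hr at 37 degrees C. Luminescence was read 15 min after substrate; curves were fitted and class-assigned.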

Assay [12] addresses ATP-dependent 6-phosphofructokinase (Trypanosoma brucei brucei) (UniProt O15648). As to the kind of experiment: qHTS Validation Assay to Find Inhibitors of T. brucei phosphofructokinase (AID 485368). The method in brief:
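Activity was read as ADP production by luminescence (ADP-Glo) after 45 min at room temperature. The enzyme was 1.25nM PFK in 0.1M TEA pH 8.0 with 0.5 mM F6P, 0.1mM ATP and 5 mM MgCl2. Compounds were titrated up to 57 uM and % activity normalized to no-enzyme and full-enzyme controls.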

The nature of assay [13]: Quantitative high throughput screen for delayed death inhibitors of the malarial parasite plastid, 96 hour incubation (AID 488745). Also: nearly all actives have a fitted effect of over 70% in size. Also: potency is read from the fitted curve at half-maximal effect. In a few lines:
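Infected erythrocytes were added to compound in Albumax-supplemented RPMI 1640 at 0.1% parasitemia and 2% hematocrit (final), incubated 96 h at 37 C under 5% CO2, then luciferase reagent was added and luminescence measured.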

A short description of assay [14]: Quantitative high throughput screen for delayed death inhibitors of the malarial parasite plastid, 48 hour incubation (AID 488752). Also: nearly all actives have a fitted effect of over 65% in size. Also: potency is read from the fitted curve at half-maximal effect. In a few lines: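 Readout is firefly luciferase luminescence from a reporter integrated into the parasite genome, with lower signal taken as inhibited growth. Infected red cells (0.1% parasitemia, 2% hematocrit final) are cultured with compound for one 48 h cycle at 37 C.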

The target of assay [15] is Thioredoxin reductase 1, cytoplasmic (Rattus norvegicus) (UniProt O89049). As to the kind of experiment: qHTS Assay for Substrates of Mammalian Selenoprotein Thioredoxin Reductase 1 (TrxR1) (AID 488772).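 Also: NADPH fluorescence in the first read after selenite addition and not the 8 min delta; series mostly up to about 57 µM; a drop in NADPH fluorescence below the no-compound background marks a TrxR1 substrate.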 The method in brief: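 Quantitative HTS in Tris-HCl buffer at pH 7.5 with EDTA and Tween-20, using rat TrxR1, 400 uM NADPH and 400 uM selenite (final). A fall in initial NADPH fluorescence relative to background marked substrate behaviour.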

Assay [16] has the same target. As to the kind of experiment: qHTS Assay for Inhibitors of Mammalian Selenoprotein Thioredoxin Reductase 1 (TrxR1) (AID 488773).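 Also: drop in NADPH fluorescence over an 8 min run after selenite addition; series mostly up to about 57 µM; nearly all actives have a fitted effect of over 40% in size.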 The settings on record: Potency: inhibition. In a few lines: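 Steps: enzyme (90 nM) plus NADPH (400 uM final), 5 min at ~22 deg C; compound added, 15 min; selenite (400 uM final) added; fluorescence followed for 8 min. Concentration-response curves derived from the normalized delta values.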

Assay [17] deals with Flap endonuclease 1 (Homo sapiens) (UniProt P39748). As to the kind of experiment: qHTS Validation Assay for the Inhibitors of Human Flap endonuclease 1 (FEN1) (AID 488816). In a few lines: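 Readings taken at 0 and 15 min after starting the reaction with 50 nM (final) substrate supplied the signal. Compounds had first sat with 10 nM FEN1 reagent for 15 min at room temperature. Values come from Hill-equation concentration-response fits.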

Assay [18] is described as follows: Cytometry Cell-Based qHTS for Inhibitors of the mTORC1 Signaling Pathway in MEF cells (AID 2668).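 Also: Tsc2-/- p53-/- mouse embryonic fibroblasts stably re-expressing wild-type Tsc2; percent cells positive for phospho-rpS6 Ser235/236 relative to propidium iodide stain; series mostly up to about 38 µM.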 The method in brief: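 In MEFs grown in DMEM + 10% FBS, a 24 hrs compound exposure preceded imaging of phospho-rpS6 Ser235/236 by laser-scanning cytometry.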
Assay [19] is described as follows: qHTS Validation Assay to Find Inhibitors of Chronic Active B-Cell Receptor Signaling (AID 485345; active = well fitted curve in the direction sought with a large enough effect in the main read-out, with a control signal flat, not every such curve was filed as active). In a few lines:
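Read-out: ratio of filter-corrected green (IkappaBalpha fusion) to red (native) luciferase signal in doxycycline-induced TMD8 cells after 4 h at 37C. Titration spanned 46 uM–3 nM; Data were normalised to basal cells and 10 uM MG-132 wells.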

The target of assay [20] is M-phase phosphoprotein 8 (Homo sapiens) (UniProt Q99549). As to the kind of experiment: qHTS Validation Assay for Inhibitors for MPP8 Chromodomain Interactions with Methylated Histone Tails (AID 488949). Also: nearly all actives have a fitted effect of over 55% in size. Also: potency is read from the fitted curve at half-maximal effect. The method in brief:
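Chemiluminescent proximity assay: histidine-tag capture via nickel acceptor beads, biotin peptide via streptavidin donor beads. Protein and peptide each at 50 nM, pH 7.4, with 30 min incubations at room temperature for complex formation, compound exposure and bead binding.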

Chain of RecQ-like DNA helicase BLM (Homo sapiens) (P54132 whole entry, looked up): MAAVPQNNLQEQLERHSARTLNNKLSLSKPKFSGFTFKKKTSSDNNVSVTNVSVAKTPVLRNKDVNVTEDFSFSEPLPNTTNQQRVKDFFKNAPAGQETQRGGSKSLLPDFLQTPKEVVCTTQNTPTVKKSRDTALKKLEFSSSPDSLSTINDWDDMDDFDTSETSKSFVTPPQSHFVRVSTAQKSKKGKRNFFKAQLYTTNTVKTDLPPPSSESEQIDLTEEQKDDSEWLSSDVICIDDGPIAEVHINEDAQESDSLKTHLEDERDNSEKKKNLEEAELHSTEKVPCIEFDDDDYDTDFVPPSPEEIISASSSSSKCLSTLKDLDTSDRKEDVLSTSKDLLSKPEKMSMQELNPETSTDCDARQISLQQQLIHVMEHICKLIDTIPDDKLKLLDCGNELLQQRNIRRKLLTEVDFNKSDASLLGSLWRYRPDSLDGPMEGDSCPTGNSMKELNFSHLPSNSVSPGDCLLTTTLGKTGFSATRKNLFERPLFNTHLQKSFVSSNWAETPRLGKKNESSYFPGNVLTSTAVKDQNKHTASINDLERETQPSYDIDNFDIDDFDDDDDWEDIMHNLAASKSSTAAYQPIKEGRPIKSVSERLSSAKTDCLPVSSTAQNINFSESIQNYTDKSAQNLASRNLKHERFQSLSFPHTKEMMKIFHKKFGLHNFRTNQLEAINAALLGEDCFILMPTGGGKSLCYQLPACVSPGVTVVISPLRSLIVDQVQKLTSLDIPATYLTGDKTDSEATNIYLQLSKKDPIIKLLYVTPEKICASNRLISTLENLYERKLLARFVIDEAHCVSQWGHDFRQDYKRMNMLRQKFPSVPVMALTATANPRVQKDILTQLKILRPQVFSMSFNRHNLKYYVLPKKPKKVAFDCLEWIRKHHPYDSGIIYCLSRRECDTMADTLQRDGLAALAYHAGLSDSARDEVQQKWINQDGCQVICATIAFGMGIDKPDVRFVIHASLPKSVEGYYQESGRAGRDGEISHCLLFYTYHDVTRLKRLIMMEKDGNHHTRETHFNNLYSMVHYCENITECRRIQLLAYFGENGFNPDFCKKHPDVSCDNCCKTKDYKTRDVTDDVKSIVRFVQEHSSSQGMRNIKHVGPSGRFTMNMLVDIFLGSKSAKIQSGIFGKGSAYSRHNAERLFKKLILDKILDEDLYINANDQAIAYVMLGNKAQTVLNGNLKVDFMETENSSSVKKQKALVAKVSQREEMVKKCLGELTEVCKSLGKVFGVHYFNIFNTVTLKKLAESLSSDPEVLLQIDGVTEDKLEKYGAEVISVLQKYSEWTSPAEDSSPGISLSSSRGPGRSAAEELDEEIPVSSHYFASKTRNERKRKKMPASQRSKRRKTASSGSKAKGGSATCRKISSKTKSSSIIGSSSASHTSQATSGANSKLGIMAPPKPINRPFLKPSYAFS
Chain of Ferritin light chain (Equus caballus) (P02791 2-175 limits assumed): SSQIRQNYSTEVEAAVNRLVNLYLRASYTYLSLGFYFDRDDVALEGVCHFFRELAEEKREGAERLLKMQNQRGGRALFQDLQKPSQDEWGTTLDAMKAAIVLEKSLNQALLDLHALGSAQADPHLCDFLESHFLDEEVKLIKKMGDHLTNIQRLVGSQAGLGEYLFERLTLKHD
Chain of Ubiquitin carboxyl-terminal hydrolase 2 (Homo sapiens) (O75604 whole entry, looked up): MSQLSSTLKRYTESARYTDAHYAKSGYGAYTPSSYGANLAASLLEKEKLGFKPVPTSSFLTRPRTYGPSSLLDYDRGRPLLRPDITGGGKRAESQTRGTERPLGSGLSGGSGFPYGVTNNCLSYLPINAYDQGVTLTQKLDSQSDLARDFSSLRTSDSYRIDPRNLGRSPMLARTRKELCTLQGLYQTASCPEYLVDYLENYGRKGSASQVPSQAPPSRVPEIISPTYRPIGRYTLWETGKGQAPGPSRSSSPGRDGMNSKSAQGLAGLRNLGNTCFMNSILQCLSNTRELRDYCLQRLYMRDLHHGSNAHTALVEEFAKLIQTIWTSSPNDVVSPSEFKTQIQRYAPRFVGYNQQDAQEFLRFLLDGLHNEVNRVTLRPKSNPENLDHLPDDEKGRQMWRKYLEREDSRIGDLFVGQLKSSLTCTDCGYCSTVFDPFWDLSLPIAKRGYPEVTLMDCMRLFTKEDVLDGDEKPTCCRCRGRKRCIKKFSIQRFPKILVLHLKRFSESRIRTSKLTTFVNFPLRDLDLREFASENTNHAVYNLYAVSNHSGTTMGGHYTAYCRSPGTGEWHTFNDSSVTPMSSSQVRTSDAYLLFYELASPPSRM
Chain of Beta-2 adrenergic receptor (Homo sapiens) (P07550 whole entry, looked up): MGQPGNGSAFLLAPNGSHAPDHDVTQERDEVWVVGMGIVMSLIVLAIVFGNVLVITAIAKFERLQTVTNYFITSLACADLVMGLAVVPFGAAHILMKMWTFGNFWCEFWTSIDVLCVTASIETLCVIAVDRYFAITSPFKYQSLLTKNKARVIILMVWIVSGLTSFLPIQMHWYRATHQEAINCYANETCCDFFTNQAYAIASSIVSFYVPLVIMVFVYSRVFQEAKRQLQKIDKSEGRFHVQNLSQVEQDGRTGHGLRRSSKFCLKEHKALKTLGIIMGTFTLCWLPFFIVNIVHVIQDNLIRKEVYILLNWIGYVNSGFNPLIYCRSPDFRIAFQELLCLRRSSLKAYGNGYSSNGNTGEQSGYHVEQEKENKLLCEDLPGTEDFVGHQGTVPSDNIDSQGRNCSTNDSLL
Chain of DNA polymerase III PolC-type (Bacillus subtilis (strain 168)) (P13267 whole entry, looked up): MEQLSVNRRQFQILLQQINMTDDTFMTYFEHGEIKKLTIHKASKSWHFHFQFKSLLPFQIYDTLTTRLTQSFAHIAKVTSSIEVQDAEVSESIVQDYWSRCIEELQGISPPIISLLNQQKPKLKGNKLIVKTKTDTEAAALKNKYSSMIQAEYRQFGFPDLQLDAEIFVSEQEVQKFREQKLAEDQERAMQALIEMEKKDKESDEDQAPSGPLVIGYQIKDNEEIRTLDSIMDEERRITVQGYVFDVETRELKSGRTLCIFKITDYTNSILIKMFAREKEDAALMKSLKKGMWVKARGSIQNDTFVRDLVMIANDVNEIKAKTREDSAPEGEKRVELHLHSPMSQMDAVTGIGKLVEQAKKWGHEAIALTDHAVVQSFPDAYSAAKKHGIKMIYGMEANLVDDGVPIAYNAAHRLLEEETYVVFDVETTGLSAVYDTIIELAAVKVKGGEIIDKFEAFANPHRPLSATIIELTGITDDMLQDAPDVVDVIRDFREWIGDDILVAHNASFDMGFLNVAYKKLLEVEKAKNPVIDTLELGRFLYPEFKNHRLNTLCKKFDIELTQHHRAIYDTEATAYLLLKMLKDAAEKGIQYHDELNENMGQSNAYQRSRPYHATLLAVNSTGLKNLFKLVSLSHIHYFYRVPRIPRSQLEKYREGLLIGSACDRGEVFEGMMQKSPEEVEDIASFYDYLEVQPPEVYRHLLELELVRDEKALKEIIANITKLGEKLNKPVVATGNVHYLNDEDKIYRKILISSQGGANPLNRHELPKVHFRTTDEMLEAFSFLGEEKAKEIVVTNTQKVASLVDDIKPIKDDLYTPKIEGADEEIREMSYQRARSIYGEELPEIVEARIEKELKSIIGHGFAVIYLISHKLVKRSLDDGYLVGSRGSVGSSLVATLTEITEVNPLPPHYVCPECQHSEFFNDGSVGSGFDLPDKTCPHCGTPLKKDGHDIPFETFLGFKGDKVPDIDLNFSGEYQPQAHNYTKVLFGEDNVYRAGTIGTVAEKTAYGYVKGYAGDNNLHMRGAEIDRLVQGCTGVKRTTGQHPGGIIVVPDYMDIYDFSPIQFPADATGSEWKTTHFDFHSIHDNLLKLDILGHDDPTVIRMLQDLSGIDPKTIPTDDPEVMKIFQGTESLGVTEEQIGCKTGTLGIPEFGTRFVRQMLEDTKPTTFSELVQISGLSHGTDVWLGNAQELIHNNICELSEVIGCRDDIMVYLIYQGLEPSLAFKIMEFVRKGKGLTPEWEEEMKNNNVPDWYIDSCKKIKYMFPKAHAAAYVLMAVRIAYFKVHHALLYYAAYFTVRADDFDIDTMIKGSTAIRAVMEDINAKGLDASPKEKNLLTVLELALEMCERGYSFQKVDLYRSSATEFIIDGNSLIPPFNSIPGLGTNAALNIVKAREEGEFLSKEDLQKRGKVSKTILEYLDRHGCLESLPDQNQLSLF
Chain of Tumor susceptibility gene 101 protein (Homo sapiens) (Q99816 whole entry, looked up, the tested form may be a part): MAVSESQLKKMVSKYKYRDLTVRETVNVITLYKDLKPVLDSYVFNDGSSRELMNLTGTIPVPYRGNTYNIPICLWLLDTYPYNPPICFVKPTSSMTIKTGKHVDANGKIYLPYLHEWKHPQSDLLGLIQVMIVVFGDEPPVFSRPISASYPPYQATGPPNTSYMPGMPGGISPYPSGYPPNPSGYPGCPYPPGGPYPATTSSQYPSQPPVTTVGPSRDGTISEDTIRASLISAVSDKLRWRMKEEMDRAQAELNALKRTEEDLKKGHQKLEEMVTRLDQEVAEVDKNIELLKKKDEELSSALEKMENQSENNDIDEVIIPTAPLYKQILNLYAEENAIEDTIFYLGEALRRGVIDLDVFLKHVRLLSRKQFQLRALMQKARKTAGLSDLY
Chain of ATP-dependent 6-phosphofructokinase (Trypanosoma brucei brucei) (O15648 whole entry, looked up): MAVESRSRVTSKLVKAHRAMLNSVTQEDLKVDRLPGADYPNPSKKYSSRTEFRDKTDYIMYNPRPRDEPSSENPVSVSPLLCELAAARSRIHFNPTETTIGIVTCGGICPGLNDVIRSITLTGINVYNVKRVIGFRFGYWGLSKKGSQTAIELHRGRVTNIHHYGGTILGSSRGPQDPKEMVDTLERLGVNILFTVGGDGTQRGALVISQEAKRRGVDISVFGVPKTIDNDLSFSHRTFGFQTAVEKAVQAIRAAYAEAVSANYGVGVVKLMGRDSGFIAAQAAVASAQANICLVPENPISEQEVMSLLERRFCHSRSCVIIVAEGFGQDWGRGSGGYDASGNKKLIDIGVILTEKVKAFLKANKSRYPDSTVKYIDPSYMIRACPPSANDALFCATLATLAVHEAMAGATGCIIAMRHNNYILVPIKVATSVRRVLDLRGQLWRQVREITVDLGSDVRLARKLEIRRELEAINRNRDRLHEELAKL

In the case of `CCCNCC(O)COc1ccccc1C(=O)CCc1ccccc1` (stereo not drawn), the Potency result in [1], in assay [2], in assay [3], in assay [5], in assay [7] and in [8] was “inactive” each time. Further, the Potency entry in assay [9], in assay [12], in assay [16] and in assay [17] was “inactive” each time. For the same compound, the result in assay [4], in assay [10], in assay [11] and in assay [15] was inactive. Besides, the figures for the Potency in [6], in assay [13] and in [14] were 16.5 µM (active), 2.62 µM (active) and 2.33 µM (active), respectively.
As to `CN1CCC(=C2c3ccccc3CC(=O)c3sccc32)CC1`, the Potency result in assay [1], in assay [2], in assay [3], in assay [5], in assay [18] and in [7] was “inactive” in each case. For the same compound, the Potency entry in assay [8], in [9], in assay [19], in [13], in [14] and in assay [16] was “inactive” throughout. Moreover, the Potency entry in assay [17] and in [20] was “inactive” in each case. Also, the result in assay [4], in [10], in [11] and in assay [15] was inactive.
For `Nc1c2c(nc3ccccc13)CCCC2`, the Potency result in [1], in [2], in [3], in [5], in assay [18] and in assay [7] was “inactive” throughout. Moreover, the Potency entry in assay [9], in assay [19], in assay [12], in assay [16], in assay [17] and in assay [20] was “inactive” in each case. Moreover, the call in assay [4] and in assay [10] was inactive.
Take `COc1ccc(CCN(C)CCCC(C#N)(c2ccc(OC)c(OC)c2)C(C)C)cc1OC` (stereo not drawn): the Potency entry in assay [1], in [2], in [5], in assay [18], in assay [7] and in assay [9] was “inactive” each time. The outcome in assay [3], in [4], in assay [10] and in [11] was inactive.
Regarding `COc1ccc2c(c1)c(CC(=O)O)c(C)n2C(=O)c1ccc(Cl)cc1`, the Potency result in assay [1], in assay [2], in [3], in assay [5], in assay [6] and in [7] was “inactive” each time. The Potency result in assay [9], in assay [19], in assay [12], in assay [13], in assay [14] and in assay [16] was “inactive” in each case. Moreover, the Potency entry in [17] and in [20] was “inactive” throughout. For the same compound, the compound was called inactive in assay [4], in [10], in assay [11] and in assay [15].
On to `CCOC(=O)Nc1ccc(NCc2ccc(F)cc2)nc1N`, for which the Potency result in [1], in assay [2], in assay [5], in [6], in assay [18] and in assay [8] was “inactive” each time. For the same compound, the Potency result in assay [9] was “inactive”. Besides, the Potency in [3] is 28.2 µM (active); in assay [20], 39.8 µM (active) and inactive. Also, the result in assay [4], in assay [11] and in assay [15] was inactive.
As to `Cn1cnc2c1c(=O)[nH]c(=O)n2C`, the Potency entry in assay [1], in assay [2], in assay [3], in assay [5], in [18] and in assay [7] was “inactive” throughout. In addition, the Potency result in assay [9], in assay [13], in [14], in assay [16], in assay [17] and in assay [20] was “inactive” in each case. Besides, the outcome in assay [4], in assay [10], in assay [11] and in assay [15] was inactive.
For `CC(CCc1ccc(O)cc1)NCCc1ccc(O)c(O)c1` (stereo not drawn), the Potency entry in [1], in assay [2], in assay [3], in [5], in [18] and in assay [9] was “inactive” each time. The Potency result in [19], in assay [12], in [16], in assay [17] and in assay [20] was “inactive” throughout. Moreover, the compound was called inactive in assay [4], in assay [10], in [11] and in assay [15]. Besides, the Potency in assay [13] was 5.86 µM (active); in [14], 13.1 µM (active).
With `CC(C(=O)O)c1cccc(C(=O)c2ccccc2)c1` (stereo not drawn), the Potency result in assay [1], in assay [2], in [3], in assay [5], in assay [18] and in assay [7] was “inactive” each time. Further, the Potency entry in [9], in assay [19], in [13], in [14], in assay [16] and in [20] was “inactive” in each case. Further, the outcome in [4], in assay [10], in assay [11] and in assay [15] was inactive.
